Screens: PubChem BioAssay, Broad Institute
aSyn UTR act = Activators via SNCA 5'UTR binding, MLPCN; activity score, % (tested at 7.5 µM), hits read low; 300,000 compounds, 7.1% hits; alpha-synuclein 5'UTR reporter, activators screen; in the data active means activity score below about -60%
Hits are given with their value; – = inactive. Only a sample is shown.

SMILES	aSyn UTR act
CC(=O)Nc1ccc2nc(C3CC3)n(Cc3ccc(Cl)cc3)c(=O)c2c1	-165.2
O=C(Nc1ccc(Cl)c(Cl)c1)N1CC=CCC1	-122
CCOc1ccc(NC(=O)CN(c2ccc(OC)cc2)S(C)(=O)=O)cc1	-138.2
Cn1nc(/C=C/c2ccccc2)ccc1=O	-190
COc1ccc(CNC(=O)CN(c2cc(C)cc(C)c2)S(=O)(=O)c2c(C)[nH]c(=O)[nH]c2=O)cc1	-80.6
CCOC(=O)c1ccc(Nc2ncnc3ccccc23)cc1	-93
COc1ccc(/C=C2\N=C(c3ccccc3Cl)NC2=O)cc1	-124
CCC(=O)Nc1cccc(-c2cnc3ccccc3n2)c1	-122.3
CCCn1nnc(NC(=O)c2ccc3ccccc3c2)n1	-185
COC(=O)c1ccc(OCc2cc(=O)n3ccsc3n2)cc1	-133.9
O=C(Nc1ccc2ccccc2c1)c1cc(F)c(F)cc1Cl	-140
CC(C)(C)c1ccc(/C=C2\Oc3cc(O)ccc3C2=O)cc1	-68.7
O=C(CN1CCCCC1)Nc1nc(-c2ccc(Cl)cc2)cs1	-74.5
CCOC(=O)N1CCN(C(=O)c2cc(COc3ccc(F)cc3F)on2)CC1	-65.2
Cc1ccc(Sc2ncccc2COC(=O)NC(C)C)cc1	-89.1
Cc1cc2c(cc1C)CN(c1ccccc1)C2	-90
O=C(NCCc1ccccc1)c1ccc(Br)o1	-93
Cc1ccc(NC(=S)N2CCn3cccc3C2c2cccnc2)cc1 (stereo unspecified)	-93.3
C=C(C)CSc1nc2nc(C)c(Br)cc2[nH]1	-73.4
COc1cccc(-c2nn(-c3ccccc3)cc2CO)c1	-127
Cc1ccc(N=Cc2sccc2C)cc1C	-111
O=C(N/N=C/C(Br)=C/c1ccccc1)C1CC1	-195.2
COc1ccc(C)cc1N(C(=O)COc1ccccc1)c1nc2ccccc2s1	-92
C(=C\c1cc(/C=C/c2ccccc2)ncn1)/c1ccccc1	-145
C/C(=N\Nc1nc(-c2ccccc2)cs1)c1cccs1	-280
SMILES	aSyn UTR act
CN(C)CCN(C(=O)c1ccc2c(c1)OCCO2)c1nc2cc3c(cc2s1)OCO3	-77
Cc1ccc(-n2nc3c(=O)n(CCCC(=O)NCc4ccc(Cl)cc4)nc(C)c3c2C)cc1	–
CCc1ccc(NC(=O)CSc2nncn2-c2cccnc2)cc1	-119
O=C(CSCC(=O)N1CCCc2ccccc21)Nc1nc(-c2ccccc2)cs1	-100
Nc1ccc2nc(-c3ccccc3)[nH]c2c1	-126
Cc1cccc2c1cnn2C(=O)Nc1ccccc1Cl	-142.6
O=C(N/N=C/c1cc2c(cc1Br)OCO2)c1ccccn1	-186
Fc1ccc(NCc2cn3ccccc3n2)cc1	-174
O=C(NNC(=S)Nc1ccc(Cl)c(Cl)c1)c1ccccn1	–
COc1ccc(NC(=O)c2ccccn2)cc1	–
CC(=O)c1ccc(OCc2cc(C(=O)N3CCCCC3c3cccnc3)no2)cc1 (stereo unspecified)	-83
[O-]/C(=C(\C(=S)Nc1ccc(SC(F)F)cc1)[n+]1ccccc1)c1ccc(Cl)cc1Cl	-71.5
Cc1ccc(-c2ccc(C3C(C#N)=C(N)Oc4n[nH]c(C)c43)o2)cc1 (stereo unspecified)	-107.3
C/C=C/C=C/C(=O)Nc1nccs1	-77
Cc1nc2ccc(NC(=O)c3ccco3)cc2s1	-90
COC(=O)c1ccc(N)nc1	-78.7
O=c1[nH]c(/C(Cl)=C/c2cc(Cl)ccc2O)nc2cc(Cl)ccc12	-90
c1ccc(-n2ncc3c(NCC4CCCO4)ncnc32)cc1 (stereo unspecified)	-132.1
c1ccc(CSc2nccc(-c3ccco3)n2)cc1	-82
COCCn1c(C)cc(C(=O)CSc2ccc3ccccc3n2)c1C	-140.9
C/C(=C\C(=O)c1ccc(Cl)cc1)Nc1ccc(Br)cc1	-131
COc1c(OC)c(O)c2c(=O)cc(-c3c(O)cccc3O)oc2c1OC	-64
COc1ccc(C(=O)NCCc2c[nH]c3ccccc23)cc1	-184
O=c1oc(-c2ccccc2)nc2sc3c(c12)CCCC3	-103
O=C(Nc1nc2c(F)cccc2s1)C1CC1	-111
SMILES	aSyn UTR act
C=CCN1N=C(/C=C/c2ccc(C)cc2)CCC1=O	-88.6
O=C1c2ccccc2NC(c2cccc([N+](=O)[O-])c2)N1CCc1ccccc1 (stereo unspecified)	-136
Cc1cc(OCC(=O)N2CCCC2)ccc1Cl	-90.8
CCCCOc1ccc(C(=O)NNC(=S)NC(=O)CC)cc1	–
CCOc1ccc(N/C=C\C(=O)c2ccc3c(c2)OCO3)cc1	-89
COc1ccc(N/C=C/C(=O)c2cc(OC)c(OC)c(OC)c2)cc1	–
Cn1c(=O)c(C(=O)NCC2CCCO2)c(O)c2ccccc21 (stereo unspecified)	-67
O=C(Nc1ccc2nc3n(c(=O)c2c1)CCCCC3)c1ccccc1[N+](=O)[O-]	-87
O=C(Nc1ccc2c(c1)OCCO2)N1CCN(Cc2ccccc2)CC1	-66
COc1cc(NC(=O)c2ccccc2Cl)ccc1NC(=O)c1cccs1	-143.0
COc1ccc2c(c1)CCc1c-2n[nH]c1C(=O)NCCC(C)C	-71
COc1ccc(-c2nc3c4ccccc4[nH]c(=O)n3n2)cc1	-82.4
Cc1ccsc1C(=O)NCCc1c[nH]c2ccccc12	-123
CCCCOc1ncnc2c1[nH]c1ccc(F)cc12	-118
O=C(N/N=C/c1cc2c(cc1Br)OCO2)c1cc2ccccc2o1	-66
